In the supplement of paper PMC6555819:

Assays:
Assay in all cases: PBM binding z-score (relative to random genomic background probes); higher = stronger binding; sequences stand for … in GC…GCGATTGACAGCGTAGAATGAAGG
[1] = test system: RARb homodimer (NR concentration 270 nM)
How it was run: (§1)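 Probes were double-stranded and carried 34-nt variable regions with direct-repeat seeds, single-nucleotide variants, half-site ablations and random human genomic background sequences, printed on custom Agilent 4×180K protein-binding microarrays. Arrays were incubated 1 h with ligand-free nuclear receptor dimers in PBS pH 7.4, 2% milk, 0.02% Triton X-100, 1 mM DTT, 0.2 mg/mL BSA and 0.4 mg/ml salmon testes DNA. Antibodies against each partner (one per run) detected binding, and scanned fluorescence was regression-normalized. Binding z-scores use the random background probes as reference.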

[2] = test system: RARg:RXRa (NR concentration 270 nM, RXRa partner concentration 90 nM)
How it was run: as §1

[3] = test system: RARg homodimer (NR concentration 270 nM)
How it was run: as §1

[4] = test system: RXRa DBDmut IVT, anti-RXR (DBD mutation: RXRa K156A/R161A, NR concentration 90 nM)
How it was run: as §1

[5] = test system: RXRa homodimer (NR concentration 180 nM)
How it was run: as §1

[6] = test system: THRa:RXRa (NR concentration 90 nM, RXRa partner concentration 90 nM)
How it was run: as §1

[7] = test system: THRa homodimer (NR concentration 90 nM)
How it was run: as §1

[8] = test system: VDR homodimer (NR concentration 270 nM)
How it was run: as §1

Sequence	PBM binding z-score [1]	PBM binding z-score [2]	PBM binding z-score [3]	PBM binding z-score [4]	PBM binding z-score [5]	PBM binding z-score [6]	PBM binding z-score [7]	PBM binding z-score [8]
ATATGTAGGTTACATCCGGGTCATTAAGGCTATG	3.03	3.68	2.19	1.31	3.15	3.75	2.8	2.89
GCTCCTAGGTCAGGTTGGTCAGCTAACGGGTACG	3.18	2.91	3.46	0.888	1.47	2.27	1.22	0.591
ATACCAAGGTGATCGTGACGTCGTTGATACTAAC	0.537	0.459	0.417	0.283	0.575	1.05	0.655	-0.00274
CCAGACAGGTTAAAGGTAACTCAGTCTGGTACGC	1.09	2.24	1.28	0.388	3.23	1.37	-0.0486	0.276
ATCTCTAGGTAACAAGTTCAGTAAAAGAGAGGAC	2.18	1.21	1.6	1.08	1.1	1.85	1.12	2.15
CCTACTGGGCCAAAGGTCATTGAATCCAATGCTC	4.89	5.95	4.83	1.05	6.52	3.56	0.752	2.23
TCATATAGATAAATGCTAGGTGAAAGTCCGATCT	0.00895	0.12	0.317	1.66	0.786	0.626	0.378	0.203
ACTCAAAGTTCACTAGGTAACGTAAGATTCAGCT	3.65	4.84	5.79	4.63	3.51	2.22	0.585	4.45
AATACAGGGTCATCGTAGGCTAGAGTACGCACAG	3.49	5.66	5.17	3.57	6.87	4.05	1.63	4.03
GGAAGGAGGGCAAGTTGATAGCAGAGTTTGATGG	2.04	1.51	1.88	0.971	0.655	1.08	1.12	2
TCTGCTAGGTCAACTATGGTCAGCTAATCTGCTA	3.57	4.26	5.22	1.45	3.13	3.87	0.915	0.149
AGAATGAGGTTATACGTAGATCGGGGAAGAAAGT	0.901	1.6	0.926	2.14	2.27	2.12	0.732	0.909
AGAATGAGGTTATTAAGATCTGGGAATTGCGGTC	0.732	1.04	0.692	2.16	1.77	1.99	0.599	0.954
ACTCGGAGGACCAAGGTCAGAGCTACGCCAGTGA	2.9	2.35	2.61	0.197	2.03	2.44	1.17	0.899
GCGACTGGGTCATCAGCAGGTTACCATAACTTAA	2.55	4.89	3.53	0.877	3.03	2.88	0.268	0.085
TCTATTAGTAGAAGGGCAACCGACGAGTCCGTTT	0.923	0.406	0.636	1.23	0.785	-0.0492	-0.359	1.18
CGATCTAGGTCAAGGACAGTGAATCTCCGCACGC	2.75	3.6	4.45	1.55	2.2	3.07	2.46	0.43
GCGTATAGGTAATACAAGGTGAAAGTCCGATTGT	0.95	0.423	0.499	0.141	0.647	4.35	1.03	0.00145
TCGAGTAGGTTACCAATGGGGCGTTCAGCTTTCT	0.227	0.184	0.225	0.454	0.239	-0.0946	-0.39	-0.531

Sequence	PBM binding z-score [1]	PBM binding z-score [2]	PBM binding z-score [3]	PBM binding z-score [4]	PBM binding z-score [5]	PBM binding z-score [6]	PBM binding z-score [7]	PBM binding z-score [8]
CCTACTGGGCCACGAAAGGTCATTGAATCAGTGA	4.71	4.78	4.92	0.485	5.26	3.64	0.999	1.9
TGTCAAAGTTCAAAGGTACCGTAAGTATCCACAC	4	5.69	5.77	4.44	5.81	2.65	-0.264	4.24
TCATATAGGTAAAGGTTAAAGTCGAACGATATGA	2	2.68	2.28	1.27	3.91	1.81	-0.146	0.675
TCTAGTTGGTCACGGAGGTCGCACACGACGGGTA	2.48	2.11	2.3	0.614	2.16	1.91	0.625	1.18
GATACAGGGTTAGCTAGAGGCCAGAGTATGGAAA	0.99	3.12	0.756	-0.477	0.857	1.23	-0.252	0.162
AATTACGGGTCAACGAGGTTATAGCACGCGTATA	3.63	5.71	4.88	2.47	6.2	4.18	1.16	4.13
GCATATAGGTAATACAGGGTGAAAGTCCGATTGT	0.685	0.386	0.492	0.439	0.917	3.38	0.41	0.239
CAAACTAGGTCAAGAGGTCTAAGTCCGCTTCCCG	3.42	4.23	4.4	1.73	2.76	2.82	1.1	1.23
TCTAGCAGGCCAGGGGGTCACTCAAGAGGTACGG	3.61	5.22	4.08	1.3	5.38	3.35	1.52	2.91
TAGGCTAGGTCATTGGGCCAGTATAGTACGCATC	2.94	3.67	4.61	1.54	2.5	2.54	0.641	1.09
CCGGCTGGGGCATAAGGTTACCATAAGCCAGCCC	1.62	1.83	1.05	-1.59	0.983	1.93	0.912	-0.374
TAGCCTAGGCCAGATCGGGCCAGTATACGCTATA	-0.577	-0.451	-0.0912	-1.32	-0.625	0.522	-0.893	-0.924
GCGACTGGGGCAAAGCAGGTTACTATAAGGTTGG	0.948	0.427	0.689	0.143	0.276	2.81	0.101	-0.0549
TCGAGTAGGTTACCAAAGGGGCATTCAGCTTTCT	1.34	2.2	0.617	0.44	0.779	0.46	-0.71	0.0103
TCATATAGGTAAGGGTGAAAGTCGAACGATATGA	0.703	0.914	0.595	0.475	1.36	0.89	-0.108	-0.201
AGATGTAGGTTAAGGGTCATTCAGGTTGGTTCGC	4.06	4.87	3.79	2.18	6.66	3.64	2.06	4.78
ACAGACCGGTGAGTGAAGGTAACTCAGCTGGACG	-0.506	-0.114	-0.11	-0.55	-0.109	0.21	-0.915	-0.72
CCTCGGAGGACAACATGAGGTCAGAGCTGCCAGA	3.88	3.49	3.52	1.15	2.13	4.08	3.51	2.43
AGAATGAGGTTAAGATCAGGTAAACAGAATACAT	0.989	2.66	1.76	1.17	2.81	3.55	1.36	0.461

Sequence	PBM binding z-score [1]	PBM binding z-score [2]	PBM binding z-score [3]	PBM binding z-score [4]	PBM binding z-score [5]	PBM binding z-score [6]	PBM binding z-score [7]	PBM binding z-score [8]
TTACCAAGGTGAGCTGAGGCCGTTGATCCAACTC	0.505	-0.177	-0.0104	-0.748	-0.163	3.6	0.533	-0.339
TCTAGCAGGCCAGAAGGTCACTCAAGAGGTACGG	3.87	3.95	3.46	0.459	3.15	2.28	0.225	1
CCTGCTACGTCATGGTCAGCTAATCTACAGTATG	-0.0724	0.00255	-0.0549	0.43	-0.184	-0.381	-0.695	-0.512
TCTTGTAGATCAACAGGAGGTTGAGAAAGATCGA	-0.533	0.156	-0.228	0.313	0.301	-0.174	-0.919	-0.475
TCTGCTAGGTCAGTTGGTGAGCTAACGAGCTGCC	1.93	2.27	3.76	0.367	0.541	1.04	-0.41	-0.739
TCTGCTAGGTCAACGATGGACAGCTAATCTGCTA	2.79	3.82	4.71	0.955	2.5	2.86	0.203	-0.736
GCTGCTAGGTCAACTGATGGTCAGCTACAGCTCG	3.81	5.01	5.31	1.56	2.82	2.94	0.9	0.228
CGTCCAAGGTCATCAGGTCAGTGAAAGCGACGTG	5.08	6.56	6.99	4.23	6.63	4.34	3.86	3.8
ATATGTATGTTATCGGGTCATTCAGTTTGCGCAT	2.47	2.01	1.75	1.81	2.28	3.26	2.66	3.18
GCTCGGAGGACAAGTTCAGAGCTTTGTCCGTAGA	1.38	0.89	1.25	1.73	0.198	1.27	-0.148	1.89
AGAACGAGGGCAAGGAGTTGATAGCACGGGTGGC	0.992	1.21	1.49	1.12	0.867	0.885	-0.277	1.93
GCTGCTAGGTGAACTGATGGTCAGCTAAAGCTCG	0.715	0.956	0.47	-0.22	0.333	1.03	-0.574	-0.742
GCAGACAAGTGAAACGCAGGTAACTCAGGGTGGC	-1	-0.267	-0.436	-0.633	0.115	0.682	-0.967	-0.593
TCTTGTTGGTCACGGAGGTCACACACGACGGGTA	4.67	5.21	5.01	1.25	5.34	3.66	3.03	3.59
TAGCCTAGGTCATTGGGTCAGTATAGTACGCATC	4.17	5.16	5.23	1.87	3.63	3.25	1.84	2.21
CAGCCTAGGTCAGGGCCAGTAAAGGAGGAACGTT	2.33	2.7	3.44	-0.0941	1.55	1.86	0.361	-0.267
TCTTGTATATCAGCAGGTTAAGAAAGCTGGCCAA	0.756	0.511	0.266	1.05	0.75	0.759	0.0914	0.143
GCGACTGGGGCAAAGCAGGTTACCATGAGGTTGG	1.2	0.634	0.674	-0.402	0.455	2.99	-0.00664	-0.385
CCCTACGGGTCACTCCAGGTTATAGCATCGGAGT	3.22	4.52	4.67	0.434	4.72	4.94	0.457	1.79
